Where “and” joins values, the source holds several entries; their conditions need not be identical. Equal values may be shown once. Inconclusive results are not listed. The source holds several records for some structures; these can differ, active in one and inactive in another. Calls of active or inactive are those of the source. Unless noted, the call rests on the fitted dose curve.
Key:
[1] = Primary qHTS for Huh7 cytotoxicity: counterscreen for inhibitors of MERS-S pseudotyped particle cell entry (AID 1479147); details: outcome: dose series up to 57.1 µM unless noted
[2] = Primary qHTS for inhibitors of MERS-S pseudo-typed particle cell entry (AID 1479149); details: outcome: dose series up to 57.1 µM unless noted; further: nearly all actives have a fitted effect of over 60% in size
[3] = Primary qHTS for Vero E6 cytotoxicity: counterscreen for inhibitors of SARS-S pseudo-typed particle cell entry (AID 1479150); details: outcome: dose series up to 57.1 µM unless noted
[4] = Cytotoxicity counterscreen for inhibitors of SARS-CoV-2 cell entry (AID 1645845); details: outcome: dose series up to 57.1 µM unless noted; further: nearly all actives have a fitted effect of over 50% in size
In short: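 48 h compound treatment (after 1 h preincubation), HEK293-ACE2 cells, 37 C/5% CO2; ATP luminescence endpoint; normalized to cell wells and media blanks.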

[5] = Primary qHTS to identify inhibitors of SARS-CoV-2 cell entry (AID 1645846); details: SARS-CoV-2 pseudovirus cell entry assay, luminescence; activity change, negative = inhibition: at 57.1 µM (top of the series) unless noted; further: nearly all actives have a fitted effect of over 45% in size
In short: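 HEK293 cells stably expressing human ACE2, pre-treated 1 h with compound, then infected with MLV particles pseudotyped with Wuhan-Hu-1 spike (C-terminal 19-aa truncation). Luciferase luminescence after 48 h at 37 °C, normalised to spike PP and bald PP.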

[6] = Confirmatory qHTS for VERO E6 Cytotoxicity Assay: Counterscreen for SARS-CoV-2 CPE Assay (AID 1508605); further: on the % scale 0 is the no-effect control and ±100 the full control effect; nearly all actives have a fitted effect of over 60% in size
[7] = target: Androgen receptor (Homo sapiens) (UniProt P10275); assay: qHTS assay for small molecule antagonists of androgen receptor signaling (AID 588516; active means well fitted curve in the direction sought with a large enough effect in the signal ratio, with a control signal flat, not every such curve was filed as active; the % refers to the signal ratio; further: potency means the concentration at half of the fitted maximal effect)
Chain of Androgen receptor (Homo sapiens) (P10275 whole entry, looked up): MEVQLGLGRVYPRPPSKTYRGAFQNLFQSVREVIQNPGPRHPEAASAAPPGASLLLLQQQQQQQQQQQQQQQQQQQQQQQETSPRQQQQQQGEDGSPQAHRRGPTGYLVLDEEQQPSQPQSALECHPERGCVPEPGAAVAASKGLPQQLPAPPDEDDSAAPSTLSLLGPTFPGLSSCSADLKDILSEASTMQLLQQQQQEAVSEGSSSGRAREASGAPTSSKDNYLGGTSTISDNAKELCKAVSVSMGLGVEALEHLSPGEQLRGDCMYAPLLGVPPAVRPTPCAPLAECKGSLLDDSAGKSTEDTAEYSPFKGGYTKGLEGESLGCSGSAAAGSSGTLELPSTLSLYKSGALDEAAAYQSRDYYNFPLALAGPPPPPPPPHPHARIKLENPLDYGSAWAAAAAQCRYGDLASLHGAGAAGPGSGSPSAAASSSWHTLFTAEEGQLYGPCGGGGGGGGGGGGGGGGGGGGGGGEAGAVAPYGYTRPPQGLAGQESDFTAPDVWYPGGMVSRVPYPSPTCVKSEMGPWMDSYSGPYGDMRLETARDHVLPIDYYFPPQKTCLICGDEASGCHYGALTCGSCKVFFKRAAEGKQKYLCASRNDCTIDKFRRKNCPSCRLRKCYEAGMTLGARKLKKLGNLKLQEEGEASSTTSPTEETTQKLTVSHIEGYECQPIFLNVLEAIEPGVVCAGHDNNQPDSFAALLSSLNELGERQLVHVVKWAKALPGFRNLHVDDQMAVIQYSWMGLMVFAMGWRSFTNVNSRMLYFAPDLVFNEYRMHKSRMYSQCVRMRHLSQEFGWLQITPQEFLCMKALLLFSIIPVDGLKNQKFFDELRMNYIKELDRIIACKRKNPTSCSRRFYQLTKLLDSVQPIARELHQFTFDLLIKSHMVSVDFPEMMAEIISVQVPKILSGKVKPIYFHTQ
In short: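 AR-UAS-bla GripTite HEK 293 cells (2000/well) treated with compound titrations plus 10 nM R1881 for 16 h at 37C. Beta-lactamase read by CCF4 FRET (460/530 nm); IC50 from Hill fits, normalized to R1881 and DMSO control wells.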

[8] = target: Bile acid receptor (Homo sapiens) (UniProt Q96RI1); assay: qHTS assay for small molecule antagonists of farnesoid X receptor signaling (AID 588526); further: on the % scale 0 is the no-effect control and ±100 the full control effect
Chain of Bile acid receptor (Homo sapiens) (Q96RI1 whole entry, looked up): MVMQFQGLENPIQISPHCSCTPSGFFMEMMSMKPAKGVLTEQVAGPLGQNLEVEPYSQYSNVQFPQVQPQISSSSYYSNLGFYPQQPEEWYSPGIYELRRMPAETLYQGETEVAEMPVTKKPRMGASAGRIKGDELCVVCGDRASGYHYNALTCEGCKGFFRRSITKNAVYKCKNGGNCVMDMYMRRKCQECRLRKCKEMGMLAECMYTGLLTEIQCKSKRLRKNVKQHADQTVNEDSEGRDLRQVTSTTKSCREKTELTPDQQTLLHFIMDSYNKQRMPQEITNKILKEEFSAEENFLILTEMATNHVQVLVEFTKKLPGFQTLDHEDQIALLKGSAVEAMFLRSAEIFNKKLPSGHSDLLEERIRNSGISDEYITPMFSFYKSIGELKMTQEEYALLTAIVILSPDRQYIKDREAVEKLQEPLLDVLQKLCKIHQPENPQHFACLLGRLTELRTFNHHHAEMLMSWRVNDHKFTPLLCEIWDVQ
In short: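 Beta-lactamase reporter antagonist mode: HEK293T FXR-UAS-bla cells, titrated compound, CDCA stimulation, 16 h 37 C, CCF4 dye 2 h RT. Data normalized to CDCA 50 uM and DMSO; Hill-fit IC50.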

[9] = target: Bile acid receptor (Homo sapiens) (UniProt Q96RI1); assay: qHTS assay for small molecule agonists of farnesoid X receptor signaling (AID 588527); details: HEK293T FXR-UAS-bla, beta-lactamase ratio, 16 h; stronger effect = higher value;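 further: 0% = vehicle basal and 100% = reference agonist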
In short: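 FXR-UAS-bla HEK293T cells (10% dialyzed FBS) preincubated 5-7 h at 37 C, then compounds at up to 92 uM for 16 h at 37 C. CCF4 beta-lactamase read-out after 2 h RT. Normalized to chenodeoxycholic acid (100 uM) and DMSO; Hill fit gave EC50 and efficacy.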

[10] = target: Peroxisome proliferator-activated receptor delta (Homo sapiens) (UniProt Q03181); assay: qHTS assay for small molecule agonists of peroxisome proliferator-activated receptor delta signaling (AID 588534);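 further: 0% = DMSO basal wells and 100% = positive control agonist at 10 µM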
Chain of Peroxisome proliferator-activated receptor delta (Homo sapiens) (Q03181 whole entry, looked up): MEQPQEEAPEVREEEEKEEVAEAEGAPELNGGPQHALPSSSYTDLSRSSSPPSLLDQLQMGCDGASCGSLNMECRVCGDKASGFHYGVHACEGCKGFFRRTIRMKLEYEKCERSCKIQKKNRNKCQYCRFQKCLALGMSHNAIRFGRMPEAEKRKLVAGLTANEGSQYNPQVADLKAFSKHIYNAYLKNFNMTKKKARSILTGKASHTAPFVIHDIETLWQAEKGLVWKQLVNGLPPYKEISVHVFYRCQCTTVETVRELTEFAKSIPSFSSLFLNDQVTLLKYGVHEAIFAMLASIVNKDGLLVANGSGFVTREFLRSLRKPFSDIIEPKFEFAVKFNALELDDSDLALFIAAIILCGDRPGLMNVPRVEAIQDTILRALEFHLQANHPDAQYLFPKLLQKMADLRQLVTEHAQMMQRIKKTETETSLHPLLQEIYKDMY
In short: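 Reporter cells were plated and held 5 hrs at 37 C before compounds were added. After 18 hrs at 37 C, CCF4 dye was loaded for 2 hrs at RT and fluorescence measured.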

[11] = qHTS assay for small molecule antagonists of peroxisome proliferator-activated receptor delta signaling (AID 588535; active means well fitted inhibition curve with a large enough effect in the signal ratio, with a control signal flat, not every such curve was filed as active; the % refers to the signal ratio;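 on max response: cells co-treated with a PPAR-delta agonist as stimulator during compound exposure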); details: HEK293T PPARd-UAS-bla, beta-lactamase FRET ratio, 18 h; 460 nm channel
In short: (§1)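 Cell-based beta-lactamase assay in antagonist mode: 4000 HEK293T PPAR-delta-UAS-bla cells per well, 5 hr preincubation then 18 hr compound incubation at 37 C. IC50 obtained by Hill equation fitting.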

[12] = target: Peroxisome proliferator-activated receptor delta (Homo sapiens) (UniProt Q03181); assay: as above
In short: as §1

[13] = target: Peroxisome proliferator-activated receptor gamma (Homo sapiens) (UniProt P37231); assay: qHTS assay for small molecule agonists of peroxisome proliferator-activated receptor gamma signaling (AID 588536; active means well fitted curve in the direction sought with a large enough effect in the signal ratio, with a control signal flat, not every such curve was filed as active; the % refers to the signal ratio;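 further: 0% = DMSO basal wells and 100% = rosiglitazone at 2 µM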)
Chain of Peroxisome proliferator-activated receptor gamma (Homo sapiens) (P37231 whole entry, looked up): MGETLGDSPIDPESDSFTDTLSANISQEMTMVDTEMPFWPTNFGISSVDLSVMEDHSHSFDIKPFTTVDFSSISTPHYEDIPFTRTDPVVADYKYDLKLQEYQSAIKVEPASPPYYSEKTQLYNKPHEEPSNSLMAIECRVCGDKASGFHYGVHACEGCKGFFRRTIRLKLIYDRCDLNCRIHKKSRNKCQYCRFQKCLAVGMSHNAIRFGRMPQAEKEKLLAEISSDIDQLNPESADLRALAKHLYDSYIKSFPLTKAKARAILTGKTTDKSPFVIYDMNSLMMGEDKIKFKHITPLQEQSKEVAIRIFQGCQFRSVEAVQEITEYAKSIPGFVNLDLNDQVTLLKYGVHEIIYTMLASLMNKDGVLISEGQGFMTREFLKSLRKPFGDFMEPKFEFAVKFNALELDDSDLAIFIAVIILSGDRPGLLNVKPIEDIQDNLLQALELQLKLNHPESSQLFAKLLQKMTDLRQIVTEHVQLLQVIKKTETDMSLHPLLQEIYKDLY
In short: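 GeneBLAzer PPAR-gamma-UAS-bla HEK293 cells in 1% charcoal/dextran-treated FBS medium were treated 16 h at 37 C with compounds. Beta-lactamase activity was read by CCF4 ratio (460/530 nm). Response was normalized to 2 uM rosiglitazone (100%) and DMSO, then Hill-fitted for EC50 and efficacy.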

[14] = target: Peroxisome proliferator-activated receptor gamma (Homo sapiens) (UniProt P37231); assay: qHTS assay for small molecule antagonists of peroxisome proliferator-activated receptor gamma signaling (AID 588537; active means well fitted inhibition curve with a large enough effect in the signal ratio, with a control signal flat, not every such curve was filed as active; the % refers to the signal ratio;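 further: reporter cells co-stimulated with 50 nM rosiglitazone agonist during compound treatment; % of control where 0% means no effect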)
In short: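 Inhibitors of agonist-stimulated UAS-bla reporter activity were sought in HEK293 cells; rosiglitazone (50 nM) defined full signal and DMSO baseline. Curves fitted to Hill model gave IC50 and efficacy.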

[15] = target: Vitamin D3 receptor (Homo sapiens) (UniProt P11473); assay: qHTS assay for small molecule antagonists of vitamin D receptor signaling (AID 588541);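 further: receptor activated by calcitriol during compound treatment; on the % scale 0 is the no-effect control and ±100 the full control effect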
Chain of Vitamin D3 receptor (Homo sapiens) (P11473 whole entry, looked up): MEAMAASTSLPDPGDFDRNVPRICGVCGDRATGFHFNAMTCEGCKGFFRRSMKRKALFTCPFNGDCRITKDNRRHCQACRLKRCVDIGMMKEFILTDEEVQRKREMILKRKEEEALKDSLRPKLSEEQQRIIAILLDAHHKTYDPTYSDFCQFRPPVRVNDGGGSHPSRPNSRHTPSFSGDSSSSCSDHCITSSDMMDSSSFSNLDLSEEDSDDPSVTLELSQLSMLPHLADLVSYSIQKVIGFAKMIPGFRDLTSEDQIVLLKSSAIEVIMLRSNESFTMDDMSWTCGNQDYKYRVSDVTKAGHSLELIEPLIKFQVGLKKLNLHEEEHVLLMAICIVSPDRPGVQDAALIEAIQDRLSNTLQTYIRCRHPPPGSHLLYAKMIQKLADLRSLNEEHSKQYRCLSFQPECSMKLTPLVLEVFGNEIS
In short: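 Antagonist-mode beta-lactamase reporter assay: HEK293T VDR-UAS-bla cells were exposed to titrated compound alongside 1-alpha,25-dihydroxyvitamin D3 at 3 nM final for 16 h. Values were normalized to the 50 nM agonist control and DMSO basal, with IC50 and efficacy from Hill equation fits.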

[16] = target: Vitamin D3 receptor (Homo sapiens) (UniProt P11473); assay: qHTS assay for small molecule agonists of vitamin D receptor signaling (AID 588543);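 further: 0% = DMSO basal and 100% = reference agonist control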
In short: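 VDR-UAS-bla HEK293T cells, 2000/well, 2% charcoal-stripped FBS; compound titration 16 h at 37 C; CCF4 beta-lactamase ratio read. Normalized to 50 nM 1-alpha,25-dihydroxyvitamin D3 (100%) and DMSO; Hill fit gives EC50, efficacy.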

[17] = target: Thyroid hormone receptor beta (Homo sapiens) (UniProt P10828); assay: qHTS assay for small molecule agonists of thyroid hormone receptor beta signaling (AID 588545);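 further: 0% = DMSO only and 100% = 10 nM T3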
Chain of Thyroid hormone receptor beta (Homo sapiens) (P10828 whole entry, looked up): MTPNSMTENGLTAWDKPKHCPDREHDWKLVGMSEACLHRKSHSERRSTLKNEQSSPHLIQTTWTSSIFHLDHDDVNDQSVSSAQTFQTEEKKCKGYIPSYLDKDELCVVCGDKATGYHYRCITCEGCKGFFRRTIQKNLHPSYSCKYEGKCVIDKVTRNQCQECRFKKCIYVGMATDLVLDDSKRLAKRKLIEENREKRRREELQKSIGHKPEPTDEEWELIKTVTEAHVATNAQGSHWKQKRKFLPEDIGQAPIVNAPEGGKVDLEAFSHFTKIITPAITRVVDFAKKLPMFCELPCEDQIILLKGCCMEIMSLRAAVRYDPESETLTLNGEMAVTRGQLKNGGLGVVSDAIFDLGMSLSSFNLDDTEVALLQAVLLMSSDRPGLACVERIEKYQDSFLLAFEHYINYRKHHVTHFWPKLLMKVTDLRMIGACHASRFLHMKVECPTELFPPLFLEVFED
In short: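 TR-UAS-bla-GripTite HEK 293 cells in medium with 2% charcoal/dextran FBS, 0.1 mM NEAA and 1 mM sodium pyruvate were treated with titrated compounds for 18 hrs at 37 C. Beta-lactamase reporter was read with CCF4 dye (ex 405, em 460/530 nm); EC50 from Hill fits.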

[18] = qHTS assay for small molecule antagonists of retinoid X receptor alpha signaling (AID 588546; active means well fitted inhibition curve with a large enough effect in the signal ratio, with a control signal flat, not every such curve was filed as active; the % refers to the signal ratio;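 further: cells stimulated with 9-cis-retinoic acid as agonist; on the % scale 0 is the no-effect control and ±100 the full control effect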); details: HEK293T RXRa-UAS-bla, beta-lactamase ratio, antagonist mode; measured here: W530 green channel, cytotoxicity proxy
In short: (§2)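 Beta-lactamase reporter inhibition, read as CCF4 fluorescence ratio (ex 405, em 460/530 nm) after 2 h at RT. HEK293T UAS-bla cells, 2500/well, were stimulated with 9-cis-RA at 500 or 100 nM final alongside test compound for 18 h at 37 C.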

[19] = target: Retinoic acid receptor RXR-alpha (Homo sapiens) (UniProt P19793); assay: as above; details: HEK293T RXRa-UAS-bla, beta-lactamase ratio, antagonist mode
Chain of Retinoic acid receptor RXR-alpha (Homo sapiens) (P19793 whole entry, looked up): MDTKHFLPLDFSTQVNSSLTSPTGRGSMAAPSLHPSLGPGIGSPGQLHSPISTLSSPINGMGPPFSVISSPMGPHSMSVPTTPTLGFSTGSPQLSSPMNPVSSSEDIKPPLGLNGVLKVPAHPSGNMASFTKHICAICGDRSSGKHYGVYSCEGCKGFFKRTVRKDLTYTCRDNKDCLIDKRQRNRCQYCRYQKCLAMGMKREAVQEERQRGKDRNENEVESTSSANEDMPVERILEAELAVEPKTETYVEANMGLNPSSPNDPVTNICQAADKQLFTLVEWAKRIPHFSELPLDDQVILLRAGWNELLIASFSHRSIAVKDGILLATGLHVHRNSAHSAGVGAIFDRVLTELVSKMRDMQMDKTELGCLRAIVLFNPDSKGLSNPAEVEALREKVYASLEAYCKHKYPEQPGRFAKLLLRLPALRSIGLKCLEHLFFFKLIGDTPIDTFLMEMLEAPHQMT
In short: as §2

[20] = target: Thyroid hormone receptor beta (Homo sapiens) (UniProt P10828); assay: qHTS assay for small molecule antagonists of thyroid hormone receptor beta signaling (AID 588547; active means well fitted inhibition curve with a large enough effect in the signal ratio, with a control signal flat, not every such curve was filed as active; the % refers to the signal ratio;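 further: cells stimulated with 0.4 nM T3 agonist during compound exposure; on the % scale 0 is the no-effect control and ±100 the full control effect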); details: TR-UAS-bla HEK293, beta-lactamase ratio, antagonist mode, 18 h
In short: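 Inhibition of T3-driven (0.4nM final) beta-lactamase reporter activity was measured over 0.59 nM to 92 uM compound after 18 h at 37 C. The cells were GripTite HEK293 TR-UAS-bla in charcoal/dextran-stripped serum, with CCF4 ratio read-out and IC50 from Hill fits.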

[21] = qHTS assay for small molecule agonists of the antioxidant response element (ARE) signaling pathway (AID 651741; active means well fitted activation curve with a large enough effect in the signal ratio; the % refers to the signal ratio; further: potency means the concentration at half of the fitted maximal effect)
In short: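 Seeding 2,000 ARE-bla HepG2 cells per well preceded a 5 h incubation at 37 C/5% CO2 and a 16 h compound exposure at 37 C. Beta-lactamase reporter activity was then quantified by fluorescence after 2 h with LiveBLAzer B/G FRET substrate.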

[22] = qHTS assay for small molecule activators of the p53 signaling pathway (AID 651743; active means well fitted activation curve with a large enough effect in the signal ratio, not every such curve was filed as active; the % refers to the signal ratio; further: % of control where 0% means no effect); details: HCT-116 p53RE-bla, beta-lactamase FRET ratio, 16 h; activation: stronger effect = higher value
In short: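 Screen for p53 pathway agonists uses stably transfected p53RE-bla HCT-116 cells, 4,000 per well, treated 16 h at 37 C with compounds in DMSO.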

[23] = qHTS assay for small molecule activators of the nuclear factor-kappa B (NF-kB) signaling pathway (AID 651749; active means well fitted activation curve with a large enough effect in the signal ratio; the % refers to the signal ratio; further: % of control where 0% means no effect); details: NF-kB-bla ME-180 cells, beta-lactamase FRET ratio, 16 h; activation: stronger effect = higher value
In short: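 Stably transfected ME-180 line; NF-kB response element upstream of beta-lactamase. Treatment: compound or DMSO, 16 hr. Detection: fluorescent FRET substrate.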

[24] = qHTS assay for environmental chemicals that activate the Aryl hydrocarbon Receptor (AhR) signaling pathway (AID 651777; active means well fitted curve in the direction sought with a large enough effect; an effect the other way counts as inactive or inconclusive; further: % of control where 0% means no effect; nearly all actives have a fitted effect of over 15% in size); details: 1A2-DRE human hepatoma cells, luciferase, 24 h; activation: stronger effect = higher value
In short: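 Luminescence read-out: One-Glo added for 30 min at RT after 24 hr compound treatment (37 C, 5% CO2) of human hepatoma cells expressing a DRE/CYP1A2 promoter–luciferase reporter; increased signal indicates AhR activation.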

[25] = target: Peroxisome proliferator-activated receptor alpha (Homo sapiens) (UniProt Q07869); assay: qHTS assay for small molecule agonists of the peroxisome proliferator-activated receptor alpha (PPARalpha) signaling pathway (AID 651778; active means well fitted curve in the direction sought with a large enough effect; an effect the other way counts as inactive or inconclusive; further: % of control where 0% means no effect); details: PathHunter PPARalpha complementation, chemiluminescence, 6 h; stronger effect = higher value
Chain of Peroxisome proliferator-activated receptor alpha (Homo sapiens) (Q07869 whole entry, looked up): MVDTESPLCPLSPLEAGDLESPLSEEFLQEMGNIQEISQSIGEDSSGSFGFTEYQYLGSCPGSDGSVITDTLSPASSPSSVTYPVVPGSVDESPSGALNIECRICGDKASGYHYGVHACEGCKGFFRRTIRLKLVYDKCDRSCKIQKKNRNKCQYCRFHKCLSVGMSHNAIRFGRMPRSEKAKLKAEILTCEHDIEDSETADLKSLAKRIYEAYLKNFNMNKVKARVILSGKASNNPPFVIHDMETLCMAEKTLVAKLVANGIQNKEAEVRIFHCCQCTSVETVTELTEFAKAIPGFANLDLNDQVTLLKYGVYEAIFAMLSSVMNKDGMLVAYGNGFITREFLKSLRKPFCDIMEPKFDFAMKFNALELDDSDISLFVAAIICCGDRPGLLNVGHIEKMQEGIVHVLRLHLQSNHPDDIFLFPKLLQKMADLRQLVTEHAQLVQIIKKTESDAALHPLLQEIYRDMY
In short: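 Chemiluminescence from complemented enzyme reported PPARalpha activation in cells after 6 hr of compound treatment at 37 C. The detection reagent was incubated for 60 min at room temperature, and compounds were scored as agonists.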

[26] = qHTS assay for small molecule agonists of the antioxidant response element (ARE) signaling pathway measured by Nrf2-dependant transcriptional activity - cell viability counter screen (AID 720653; active means well fitted curve in the direction sought with a large enough effect in the repeat runs; an effect the other way counts as inactive or inconclusive; further: on the % scale 0 is the no-effect control and ±100 the full control effect); details: ARE-bla HepG2 viability, CellTiter-Glo ATP luminescence, 16 h; stronger effect = lower value
In short: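 Cytotoxicity counter screen: intracellular ATP quantified by CellTiter-Glo luminescence in the same ARE-bla HepG2 plates, after 16 h compound exposure and a 2 h beta-lactamase substrate step.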

[27] = qHTS assay for cell viability of HEK293 cells (AID 743288; active means well fitted curve in the direction sought with a large enough effect; an effect the other way counts as inactive or inconclusive; further: on the % scale 0 is the no-effect control and ±100 the full control effect; nearly all actives have a fitted effect of over 50% in size); details: ATP luminescence (CellTiter-Glo), 18 h; max response: stronger effect = lower value
In short: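 Parental HEK293 cells, 2,000 per well, preincubated at least 5 h at 37 C, then exposed to compounds in DMSO for 18 h at 37 C. Viability by CellTiter-Glo ATP luminescence after 30 min at room temperature.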

[28] = qHTS assay for cell viability of the p53RE-bla HCT-116 cell line (AID 743292; active means well fitted curve in the direction sought with a large enough effect; an effect the other way counts as inactive or inconclusive; further: on the % scale 0 is the no-effect control and ±100 the full control effect; nearly all actives have a fitted effect of over 55% in size)
In short: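 Luminescent ATP quantitation (CellTiter-Glo) served as the viability read-out; reagent was added after 16 h compound exposure at 37 C and read after 30 min at room temperature. Cells: p53RE-bla HCT-116, 4,000 per well.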

[29] = target: Glutathione peroxidase 1 (Homo sapiens) (UniProt P07203); assay: Primary qHTS Assay for Inhibitors of Recombinant Selenoprotein Glutathione Peroxidase 1 (GPX1) (AID 1845191; active means well fitted curve in the direction sought with a large enough effect; an effect the other way counts as inactive or inconclusive; further: on the % scale 0 is the no-effect control and ±100 the full control effect; nearly all actives have a fitted effect of over 65% in size)
Chain of Glutathione peroxidase 1 (Homo sapiens) (P07203 whole entry, looked up): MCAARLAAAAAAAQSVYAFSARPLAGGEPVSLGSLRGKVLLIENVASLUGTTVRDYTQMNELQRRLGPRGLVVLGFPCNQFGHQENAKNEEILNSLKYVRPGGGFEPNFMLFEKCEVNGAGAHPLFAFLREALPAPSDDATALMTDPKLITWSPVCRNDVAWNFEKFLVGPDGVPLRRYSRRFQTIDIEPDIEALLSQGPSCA
In short: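 10 nM GPX1 + cpd, 30 min RT; start w/ 1 mM GSH, 0.5 mM cumene hydroperoxide, 0.5 mM NADPH, 100 nM GR, 0.01% BSA; buffer 50 mM Tris-HCl pH 7.5, 2 mM EDTA, 150 mM NaCl; Fl 340/450, 0 & 15 min.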

[30] = target: Phospholipid hydroperoxide glutathione peroxidase GPX4 (Homo sapiens) (UniProt P36969); assay: Primary qHTS Assay for Inhibitors of Recombinant Selenoprotein Glutathione Peroxidase 4 (GPX4) (AID 1845192; active means well fitted curve in the direction sought with a large enough effect; an effect the other way counts as inactive or inconclusive; further: on the % scale 0 is the no-effect control and ±100 the full control effect; nearly all actives have a fitted effect of over 65% in size)
Chain of Phospholipid hydroperoxide glutathione peroxidase GPX4 (Homo sapiens) (P36969 whole entry, looked up): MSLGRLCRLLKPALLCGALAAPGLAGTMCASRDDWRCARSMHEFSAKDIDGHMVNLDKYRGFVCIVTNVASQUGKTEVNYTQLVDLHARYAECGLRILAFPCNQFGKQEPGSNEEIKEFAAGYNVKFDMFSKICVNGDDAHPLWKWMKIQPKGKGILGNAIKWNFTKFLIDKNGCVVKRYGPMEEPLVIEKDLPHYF
In short: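 NADPH consumption, followed by fluorescence at 340/450 nm between 0 and 15 min, reports GPX4 activity via coupled glutathione reductase (100 nM). Enzyme 200 nM was pre-exposed to compound 30 min; 0.5 mM cumene hydroperoxide and 1 mM GSH served as substrates.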

CCOc1nc2cccc(C(=O)O)c2n1Cc1ccc(-c2ccccc2-c2noc(=O)[nH]2)cc1
inactive: Potency [1] | Potency [2] | Potency [3] | Potency [4]
-24.5%: activity change, negative = inhibition [5]

Cc1ccccc1-c1cc(N2CCN(C)CC2)ncc1N(C)C(=O)C(C)(C)c1cc(C(F)(F)F)cc(C(F)(F)F)c1
inactive: Potency [1] | Potency [2] | Potency [3] | Potency [4]
3.24%: activity change, negative = inhibition [5]

O=c1ccc2ccc(OCCCCN3CCN(c4cccc5sccc45)CC3)cc2[nH]1
inactive: Potency [1] | Potency [3] | Potency [6]

CC(COc1ccc(Oc2ccccc2)cc1)Oc1ccccn1 (configuration not stated)
-19.9% and -8.14%: max response [18]
inactive and 39.8 µM (active): Potency [7]
active: Potency [21] 48.6 µM and 27.3 µM
inactive: outcome [8] | activation [9] 0.631% and 1.01% | outcome [10] | Potency [12] | outcome [13] | Potency [14] | outcome [15] | outcome [16] | outcome [17] | max response [19] -8.09% and -10.1% | activity change % (negative = inhibition) [20] 4.1% and -8.02% | activation [22] -3.04% and -2.31% | activation [23] -1.12% and 0.467% | activation [24] 13% | max response [25] -1.27% and -0.944% | max response [26] 2.4% and -4.17% | max response [27] -1.69% and -16.3% | Potency [28] | Potency [1] | Potency [2] | Potency [3] | Potency [4] | Potency [29] | Potency [30]
-5.43%: activity change, negative = inhibition [5]
11.7% and -13.8%: max response [11]

— PubChem BioAssay (NCATS)
